{"source": "PubChem BioAssay (EPA / NIEHS)", "note": "Calls of active or inactive are those of the source. How the source made its calls: active means hit-call score of the fitted dose curve at least 0.9, where 1 is the maximum; inactive means score below 0.9.", "data": [{"read-out": "NAD(P)H dehydrogenase [quinone] 1 (NQO1), NQO1 (gene 1728)", "assay": "LTEA_HepaRG_NQO1: Life Technologies and Expression Analysis (LTEA) Assay for NAD(P)H dehydrogenase [quinone] 1 (NQO1) using HepaRG (AID 2283526)", "conditions": "mRNA level, 48 h; actives raise or lower the signal", "method": "LTEA_HepaRG is a cell based, multiplexed-readout assay that uses HepaRG, a human liver cell line, with measurements taken at 48 hours after chemical dosing on a 96-well plate.LTEA_HepaRG_NQO1 is one of 102 assay component(s) measured in the LTEA HepaRG cell culture assay. It is a marker of Diseases associated with NQO1 include Tardive Dyskinesia and Childhood Leukemia.Data from the assay component LTEA_HepaRG_NQO1 was analyzed into 1 endpoint. This assay endpoint, LTEA_HepaRG_NQO1, was analyzed with bidirectional fitting relative to DMSO as the negative control and baseline of activity. Using a type of inducible reporter, measures of mRNA induction for gain or loss-of-signal activity can be used to understand regulation of transcription factor activity. To generalize the intended target to other relatable targets, this assay endpoint is annotated to the oxidoreductase intended target family, where the subfamily is quinone-acceptor.\nA total of 1060 chemcials from the ToxCast library were tested in eight-point concentration-response experiments. Cell culture and cytotoxicity assays were conducted at Thermo Fisher Scientific's Custom Services facility (Madison, WI). A single lot of human HepaRG cells (Thermo Fisher Scientific, Frederick, MD) was used for the cell culture experiments. 96-well format collagen type I coated plates of human HepaRG cells were prepared using established methods. Briefly, cryopreserved HepaRG cells were thawed, plated at a density of approximately 100,000 cells/well in HepaRG Thaw, Plate, and General Purpose media (HPRG770, Thermo Fisher Scientific), and incubated for 48 hours. 0.5% DMSO was selected as vehicle control to balance the requisite need of DMSO in HepaRG cultures to maintain differentiation (for example, baseline metabolism, proportions of hepatocytes vs. cholangiocytes), while enabling further hepatic receptor pathway activation (for example, PXR and CAR) in response to chemical exposure. 48 hours after plating, the culture medium was replaced with HepaRG Serum-Free Incudtion Media. Cells were exposed to each test chemical in duplicate and maintained in CO2 incubators for another 48 hours. Chemical plates were thawed to room temperature and 200x concentrations of treatment groups were prepared. 8-point conentration-reponse curves were made with the highest exposure at 100 uM, followed by half-log dilutions, all in 0.5% DMSO. Each test plate contained variouse controls, induction positive controls (1mM phenobarbital), cytotoxicity positive controls ([…] aflatoxin B1), vehicle controls (0.5% DMSO), and total lysis controls (0.5% DMSO). Cell morphology images were taken using an Essen IncuCyte FLR automated microscope, with six 96-well plates imaged in about 24 minutes. Images were captured and exported and JPEG files. Spent culture media was transfered to black-well plates for the LDH assay, and remaining media was sorted at -80 C for later use. Cells were treated with RLT buffer and frozen until shipped for gene expression analysis. Total RNA was isolated from the cell suspension in 75 uL of Buffer RLT (Qiagen, Germantown, MD 20874) by Quintiles/Expression Analysis (Durham, NC) using a custom isolation procedure. Total RNA from each plate well was transferred to a preamplification plate. Fluidigm's 96.96 Dynamic ArrayTM (Fluidigm, Amsterdam, the Netherlands) technology was used for gene expression analyses by quantitative reverse transcription polymerase chain reaction (qRT-PCR, performed by Quintiles/Expression Analysis, Durham, NC)89. Standard TaqManTM Assays (Applied Biosystems/ThermoFisher Scientific, Foster City, CA) were used to assess the expression of 93 genes selected based on their selectivity and sensitivity to important hepatic receptors known to be modulated by environmental chemicals; importance in human hepatocyte functionality; and hepatotoxicity. […]", "values": [{"smiles": "CCCN(CCC)N=O", "outcome": "inactive"}, {"smiles": "O=C(N[C@H]1CN2CCC1CC2)c1cc2ccoc2cn1", "outcome": "inactive"}, {"smiles": "C1CC2OC2CC1C1CO1", "note": "(stereo not given)", "outcome": "inactive"}, {"smiles": "COc1ccc(O)c(C(C)(C)C)c1", "outcome": "inactive"}, {"smiles": "CCCCCCOC(=O)c1ccccc1C(=O)OCCCCCC", "outcome": "inactive"}, {"smiles": "CCOC(=O)C(O)(c1ccc(Cl)cc1)c1ccc(Cl)cc1", "outcome": "inactive"}, {"smiles": "C=CC(=O)NCNC(=O)C=C", "outcome": "inactive"}, {"smiles": "CCSC(=O)N(CC)C1CCCCC1", "outcome": "inactive"}, {"smiles": "COS(=O)(=O)OC", "outcome": "inactive"}, {"smiles": "Cc1cccc(C)c1N", "outcome": "inactive"}, {"smiles": "Cc1ccccc1[N+](=O)[O-]", "outcome": "inactive"}, {"smiles": "Nc1ccc(-c2ccc(N)cc2)cc1", "outcome": "inactive"}, {"smiles": "Cc1ccccc1O", "outcome": "inactive"}, {"smiles": "CCC(=O)O[C@H]1CC[C@H]2[C@@H]3CCC4=CC(=O)CC[C@]4(C)[C@H]3CC[C@]12C", "outcome": "inactive"}, {"smiles": "NS(=O)(=O)C(F)(F)C(F)(F)C(F)(F)C(F)(F)C(F)(F)C(F)(F)C(F)(F)C(F)(F)F", "AC50": "12.8 µM (active)"}, {"smiles": "CCCCCCCCCC[N+](C)(C)CCCCCCCCCC", "outcome": "inactive"}, {"smiles": "Cc1cc(O)ccc1Cl", "outcome": "inactive"}, {"smiles": "Oc1c(Cl)c(Cl)c(Cl)c(Cl)c1Cl", "AC50": "6.48 µM (active)"}, {"smiles": "Nn1cnnc1", "outcome": "inactive"}, {"smiles": "Clc1ccc(C(Cl)(Cl)Cl)cc1", "outcome": "inactive"}, {"smiles": "c1cc2ccc3cccc4ccc(c1)c2c34", "outcome": "inactive"}, {"smiles": "CC#Cc1cc(C)nc(Nc2ccccc2)n1", "outcome": "inactive"}, {"smiles": "Cc1ccc(O)c(C)c1", "outcome": "inactive"}, {"smiles": "CN(C)c1nc(=O)n(C2CCCCC2)c(=O)n1C", "outcome": "inactive"}, {"smiles": "ClC1=C(Cl)[C@]2(Cl)[C@@H]3[C@@H](Cl)[C@H]4O[C@H]4[C@@H]3C1(Cl)C2(Cl)Cl", "outcome": "inactive"}, {"smiles": "C[C@]12CCC(=O)C=C1CC[C@@H]1[C@@H]2CC[C@]2(C)C(=O)CC[C@@H]12", "outcome": "inactive"}, {"smiles": "C[C@]12CCC(=O)C=C1CC[C@@H]1[C@@H]2CC[C@@]2(C)[C@H]1CC[C@]2(C)O", "outcome": "inactive"}, {"smiles": "CCCCCCCCOC(=O)c1ccccc1C(=O)OCCCCCCCC", "outcome": "inactive"}, {"smiles": "O=S(=O)(O)C(F)(F)C(F)(F)C(F)(F)C(F)(F)C(F)(F)C(F)(F)F", "outcome": "inactive"}, {"smiles": "O=C(NC(=O)c1cc(F)c(F)cc1Cl)Nc1cc(F)ccc1N1CCC(C(=O)O)CC1", "outcome": "inactive"}, {"smiles": "O=NN(c1ccccc1)c1ccccc1", "outcome": "inactive"}, {"smiles": "O=S(=O)(O)C(F)(F)C(F)(F)C(F)(F)C(F)(F)F", "outcome": "inactive"}, {"smiles": "O=C(O)C(F)(F)C(F)(F)C(F)(F)C(F)(F)C(F)(F)F", "outcome": "inactive"}, {"smiles": "ClC1=C(Cl)[C@]2(Cl)[C@@H]3[C@@H]4C[C@@H]([C@H]5O[C@@H]45)[C@@H]3[C@@]1(Cl)C2(Cl)Cl", "outcome": "inactive"}, {"smiles": "O=C(O)C(F)(F)C(F)(F)C(F)(F)C(F)(F)C(F)(F)C(F)(F)C(F)(F)C(F)(F)F", "outcome": "inactive"}, {"smiles": "CCC(C)c1cc([N+](=O)[O-])cc([N+](=O)[O-])c1O", "note": "(stereo not given)", "AC50": "3.47 µM (active)"}, {"smiles": "CCNc1nc(NC(C)C)nc(SC)n1", "outcome": "inactive"}, {"smiles": "O=C(O)C(F)(F)C(F)(F)C(F)(F)C(F)(F)C(F)(F)C(F)(F)C(F)(F)C(F)(F)C(F)(F)F", "outcome": "inactive"}, {"smiles": "c1ccc(-c2ccccc2)cc1", "outcome": "inactive"}, {"smiles": "CC(C)C(=O)OCC(C)(C)C(OC(=O)C(C)C)C(C)C", "note": "(stereo not given)", "outcome": "inactive"}]}]}
